The campaign covered roughly 53,000 compounds. About 900 (1.7%) showed an effect of 50% or more. What follows is part of a selection rich in strong results, with near analogues and random picks from the rest.
Tested on: Mycobacterium tuberculosis
Test: Cornell - Phenotypic assay to identify agents that inhibit growth of Mycobacterium tuberculosis
Type: functional
Design: scale not given: direction of the effect not stated beside the values
Settings: 10 mM as filed; unlikely as a test dose

| Compound | Percent Effect |
| --- | --- |
| COc1ccc(CN(C)[C@@H]2CN(C(=O)c3cccnc3)C[C@H]2O)cc1 | 29.94% |
| Cc1ccsc1CN(Cc1ccccn1)CC(C)C | -11.16% |
| Cc1cc(C)cc(OCCCn2nc3ccccn3c2=O)c1 | 34.72% |
| O=c1oc(-c2ccc(F)cc2)nn1CN1CCSCC1 | -31.85% |
| Cc1ccccc1CNC(=O)CNc1ccc(OC2CCOC2)cc1 (stereo not given) | 74.57% |
| CCn1cc(CN2CCC(c3ncc(Cl)cc3S(C)(=O)=O)CC2)c(C)n1 | 37.62% |
| CCc1cc(C(=O)N2CCC3(CCCN(CC4CC4)C3=O)C2)cs1 (stereo not given) | 1.27% |
| Cc1cc(C(F)(F)F)nc(CNc2cc(C)nc3cc(C)nn23)n1 | 13.97% |
| CCc1cc(N(C)Cc2ccnc(C)c2)n2nc(C)c(C)c2n1 | -23.54% |
| CN(Cc1nc2ccccc2o1)CC1CCCN1c1cccnn1 (stereo not given) | -25.78% |
| CC(C)C(=O)NCCc1cc2nc(-c3ccncc3)ccn2n1 | -48.83% |
| O=C1CCC2(CCN(Cc3ccsc3)CC2)N1Cc1ccccc1 | 26.5% |
| c1ccc2oc(CCCN3CCCCC3Cn3cncn3)nc2c1 (stereo not given) | 60.48% |
| CCCn1nnc(NCc2cc(Br)cc(Br)c2OC)n1 | 40.71% |
| O=C(NC[C@]1(O)CCN(Cc2ccccc2F)C[C@H]1O)c1c[nH]cn1 | -15.39% |
| COc1cc(C2CC(=O)Oc3cc(C)[nH]c(=O)c32)ccc1O (stereo not given) | 15.79% |
| Nc1nnc(CCNC(=O)c2cccc(C3CCCNC3)c2)s1 (stereo not given) | 4.454% |
| CN(C)C(=O)CN1CCN(c2cc(N3CCCC3CO)ncn2)CC1 (stereo not given) | 1.672% |
| Cc1cc(S(=O)(=O)N2CCCc3cc(Br)ccc32)sc1C(=O)O | 32.41% |
| COc1ccc2[nH]c(CNc3cc(C4CCNCC4)nc(C)n3)cc2c1 | 70.58% |
| O=C(O)c1ccccc1-c1cnc(CNC(=O)C2CCOCC2)nc1 | -26.12% |
| COc1cc(CN2CCCC2)ccc1OC12CCCN(CC1)C2 (stereo not given) | 6.74% |
| c1ccc2oc(CCCN3CCCC3Cn3cncn3)nc2c1 (stereo not given) | 23.86% |
| Cn1cc(-c2csc(N3CCN(C(=O)OC(C)(C)C)CC3)n2)cn1 | 78.03% |
| CC(C)Oc1cccc(C(O)CNC(=O)NCc2cccs2)c1 (stereo not given) | 7.446% |
| O=C1CO[C@H]2CN(Cc3cccc(F)c3F)C[C@@H]2N1C1CCOCC1 | -21.84% |
| Cc1cc(NCc2cccc(C#N)c2)ccc1C(N)=O | 38.13% |

| Compound | Percent Effect |
| --- | --- |
| COCC(=O)N1CCN(S(=O)(=O)c2cccs2)[C@H]2CS(=O)(=O)C[C@H]21 | 5.268% |
| CC(NC(=O)Nc1nccs1)C(=O)NC1CCCC1 (stereo not given) | 13.09% |
| Cc1ccc(CN2CCc3onc(C(=O)NC(C)C)c3C2)o1.O=C(O)C(F)(F)F | 1.183% |
| COc1cccc(NC(=O)NCc2cnn(C)c2)c1 | 2.363% |
| COc1ccc2c(c1)C1(CCN(Cc3nccs3)CC1)N(C)CC2.O=C(O)C(F)(F)F.O=C(O)C(F)(F)F | -9.444% |
| O=C(c1cnco1)N1CCC(Cc2cccc3ncccc23)CC1 | -21.16% |
| Cc1nn(CC(C)C)c(N(C)C)c1CNCCS(C)(=O)=O | 83.1% |
| CCn1nnc(NCc2cc(Br)cc(Br)c2OC)n1 | 31.18% |
| CN(C)c1ncc(C2Nc3cc(Cl)ccc3C3=NCCCN32)cn1.Cl (stereo not given) | 8.449% |
| Cc1nn(C)cc1-c1cc(C(F)(F)F)nc(NC2CCCCC2)n1 | 22.2% |
| COc1ccccc1N1CCN(CC(=O)NC(C)c2ccco2)CC1 (stereo not given) | 25.38% |
| CCCNC(=O)Nc1ccc2c(c1)N(S(=O)(=O)CC)CC2 | 11.66% |
| COc1ccc2c(c1)OCC(Cc1cc(C(=O)N3CCCC3)ccn1)C2 (stereo not given) | 3.952% |
| Cc1ccc(-c2cccc(N3CCC(NC4CCOCC4)CC3)c2)cc1 | 33.16% |
| CCCN(CCC)c1nc(N)nc(-c2cc(Cl)ccc2OC)n1 | 61.82% |
| CC(C)CC(=O)N1CC[C@H]2C[C@H](c3nccs3)O[C@@H]2C1 | 29.2% |
| COc1ccc(-c2cc(C(=O)NCCC(C)C)n(C)n2)cc1 | 20.81% |
| COCc1nnc(C(=O)N2CCCC(O)C2)o1 (stereo not given) | -16.94% |
| CCc1cn[nH]c1C1CCN(c2cc(C)c3ccc(OC)cc3n2)CC1 | 2.528% |
| Cc1ccc(Cl)cc1N1CCN(CC(=O)NCc2ccco2)CC1 | 15.76% |
| CN(C)CCN1C(=O)CCC12CCN(C(=O)c1cccnc1)CC2.O=C(O)C(F)(F)F.O=C(O)C(F)(F)F | 1.557% |
| COc1cc(CNCc2ccc(C(C)O)cc2)cc2c1OCO2 (stereo not given) | 3.367% |
| O=C(c1sccc1Cl)N1CCC(Cn2cc(CO)nn2)CC1 | 28.9% |
| CCN(CC)c1ccc(NS(=O)(=O)c2cnn(C)c2)cn1 | 9.807% |
| Cc1ncc(CN2CCC(c3nc(O)cc(-c4ccsc4)n3)CC2)cn1 | 21.36% |
| CC(C)c1cc(CN2CCC(CC(=O)O)CC2)no1 | -2.549% |
| CC(C)Oc1ccccc1C1CC(=O)Nc2nc(N3CCOCC3)sc21 (stereo not given) | 106.3% |

| Compound | Percent Effect |
| --- | --- |
| CCCc1cc(C(=O)NCCC2=CCCCC2)[nH]n1 | 32.79% |
| COCCC(=O)N(CCC#N)c1ccc2c(c1)OCCO2 | 0.8387% |
| CN1C[C@@H](C(=O)NCC(F)(F)F)[C@@]2(CCc3ccccc3C(=O)N2)C1 | 4.729% |
| CCc1ccccc1NCc1nc2[nH]c(C)c(C)c(=O)n2n1 | -10.14% |
| Cc1cc(C)n(CC2CN(CC(=O)NC3CCCC3)CCO2)n1 (stereo not given) | -7.412% |
| Fc1cc(Cl)cnc1N1CCCC(c2nccn2Cc2ccccn2)C1 (stereo not given) | 15.7% |
| CCOCCC1(CNC(=O)c2ccsc2)CCC1 | 23.41% |
| Fc1ccccc1CC1CCN(Cc2ccccn2)CC1 | 29.36% |
| COc1cccc(N2CCN(C(=O)COc3c(C)occc3=O)CC2)c1 | 16.48% |
| CC(=O)N1CCC2(C1)c1ccccc1S(=O)(=O)N2Cc1ccccc1 (stereo not given) | -2.139% |
| c1cc(CNc2ncc(-c3cnccn3)c(C3CC3)n2)ccn1 | -5.136% |
| COCCn1ccc2cc(C(=O)NC3CCOC(C)(C)C3)ccc21 (stereo not given) | 51.29% |
| CCc1cc(N(C)CCC(O)c2ccccc2)n2nccc2n1 (stereo not given) | -53.72% |
| CCOC1CC2(CCN(c3cnccn3)CC2)c2ccccc21 (stereo not given) | 32.32% |
| CC(=O)N1CCCN(C(=O)NCCNc2cnccn2)CC1 | 8.364% |
| Cc1cnc(CN2CCC(N(C)Cc3nnc(C4CC4)n3C)C2)cn1 (stereo not given) | 8.133% |
| Cc1cc(CN2CCCC2)cc(Oc2nc(C)cnc2C)c1 | -0.05473% |
| COC1COC2(CCN(Cc3ccc4ccccc4n3)CC2)C1.O=C(O)C(F)(F)F.O=C(O)C(F)(F)F (stereo not given) | 14.78% |
| O=C(C[S+]([O-])Cc1csc(C2CCCC2)n1)NC1CCCC1 (stereo not given) | 8.301% |
| Cc1ncc(S(=O)(=O)Nc2ccnn2C2CCCCC2)[nH]1 | 106.2% |
| O=C(O)C1CN(c2cccc(F)c2)CCO1 (stereo not given) | -11.48% |
| OC(CN1CCC(c2ccn[nH]2)CC1)c1ccccc1F (stereo not given) | 11.88% |
| Fc1ccccc1CN1CCC[C@@H](Cn2nnc(-c3cccs3)n2)C1 | 75.98% |
| c1cc2n(n1)CC(CNCc1ccc(OC3CCCCC3)nc1)CN2 (stereo not given) | 102.7% |
| CC(C)c1nn(C)c(N(C)C)c1CNCC(O)c1ccccc1F (stereo not given) | 40.49% |
| COc1cccc(NC(=O)C2CC(=O)n3cnnc3S2)c1 (stereo not given) | 106.8% |
| CC1CN(c2ccc(CNC(=O)NCCO)cn2)CCO1 (stereo not given) | 2.175% |

| Compound | Percent Effect |
| --- | --- |
| COc1ccc(N(c2ccccc2)c2ccc(C(=O)O)s2)cc1 | 73.26% |
| CSCC[C@@H](CO)Nc1nc(-c2ccccn2)nc2c1c(C)nn2C | 2.174% |
| Cc1nc(Nc2cnccn2)cc(C2CCN(c3ncccn3)C2)n1 (stereo not given) | -14.64% |
| O=C(c1cccnc1)N1CCc2[nH]nc(Nc3ccccc3)c2C1 | 46.76% |
| CC[C@@H]1N(Cc2ccsc2)CCC[C@]12CCC(=O)N2C.O=C(O)C(F)(F)F | 2.508% |
| CC(CNC(=O)Nc1ccc(C#N)cc1)N1CCc2ccccc21 (stereo not given) | 62.86% |
| Cc1cc(NCCNS(C)(=O)=O)nc2cc3c(cc12)CCC3 | -25.91% |
| Cc1nc(N2CCCC2)nc2c1CCN(Cc1ccsc1)CC2.O=C(O)C(F)(F)F | 72.79% |
| COc1cc(C)cc(OC)c1C(C(=O)O)N(C)Cc1c(C)nn(C)c1C (stereo not given) | 1.527% |
| CC(C)N1CCC(Cc2cncc(-c3cccc(C(=O)O)c3)n2)CC1 | -33.1% |
| O=C(Nc1nccs1)c1csc(NC2CCCC2)n1 | 105.9% |
| NC(=O)c1cnc(NC2CCN(c3ccccc3)CC2)c(Cl)c1 | 48.08% |
| CNC(=O)C1CN(Cc2ccc(C#N)cc2F)c2ccccc2O1 (stereo not given) | 105.9% |
| CCC(O)CN1CCN(C(=O)c2ccc(Cn3cccc3)cc2)CC1 (stereo not given) | -35.22% |
| CCOc1cccc(COC(=O)c2cc(Cl)ccn2)n1 | 14.29% |
| C=Cc1cccc(CN(Cc2cnn(C)c2)C2CC2)c1 | 14.04% |
| O=C(Cc1ccccc1)NCc1ncc(-c2ccccc2C(=O)O)cn1 | 23.42% |
| O=C(c1cc(-c2ccco2)cs1)N1CCOCC1 | 26.26% |
| CCOCC1CN(C(=O)c2ccnnc2)Cc2cnn(CC)c21.O=C(O)C(F)(F)F (stereo not given) | 10.27% |
| CC(C)c1nc(S(=O)(=O)Nc2ccnn2C2CCCC2)c[nH]1 | 106.1% |
| CN(C)c1nc2n(c(=O)n1)CCN2C(=O)Nc1ccc(Cl)cc1 | -48.51% |
| COCc1nc(C(=O)OCC2CCN(c3ccccc3)C2)cs1 (stereo not given) | 17.1% |
| CCOCC(O)CN1CCN(C(=O)c2ccsc2)CC1 (stereo not given) | 106.2% |
| CCCn1nnc(NCc2ccc(-c3ccc(Br)cc3)o2)n1 | 31.95% |
